This note sets out measurements from PubChem BioAssay (EPA / NIEHS).

Active and inactive are the calls of the source. How the source made its calls: active means hit-call score of the fitted dose curve at least 0.9, where 1 is the maximum; inactive means score below 0.9.

This assay is described as follows: ATG_PPRE_CIS: Attagene CIS-FACTORIAL HepG2 Assay for human Peroxisome Proliferator-activated Response Element (PPRE) (AID 2282958). The note with it: HepG2 PPRE cis-element reporter, Attagene transcription factor profiling; actives raise or lower the signal. The protocol: ATG_CIS is a cell-based, multiplexed-readout assay that uses HepG2, a human liver cell line, with measurements taken at 24 hours after chemical dosing in a 24-well plate.ATG_PPRE_CIS is one of 52 assay component(s) measured or calculated from the ATG_CIS assay. It is designed to make measurements of mRNA induction, a form of inducible reporter, as detected with fluorescence intensity signals by Reverse transcription polymerase chain reaction (RT-PCR) and Capillary electrophoresis technology.Data from the assay component ATG_PPRE_CIS was analyzed into 1 assay endpoint. This assay endpoint, ATG_PPRE_CIS, was analyzed with bidirectional fitting relative to DMSO as the negative control and baseline of activity. Using a type of inducible reporter, measures of mRNA for gain or loss-of-signal activity can be used to understand the reporter gene at the transcription factor-level as they relate to the gene PPARA and PPARD and PPARG. Furthermore, this assay endpoint can be referred to as a primary readout, because this assay has produced multiple assay endpoints where this one serves a reporter gene function. To generalize the intended target to other relatable targets, this assay endpoint is annotated to the nuclear receptor intended target family, where the subfamily is non-steroidal.
Human liver HepG2 cells are transiently transfected with multiple reporter transcription units (MRTUs) in 6-well plates using FuGene 6 reagent (Roche; 3 ml FuGene/1 mg DNA). The MRTU constructs are regulated by a cis-regulating element (promoter). […] A major difference between the CIS and TRANS system is that in CIS activities of endogenous TFs are measured, whereas the TRANS assay evaluates changes in activities of exogenous, chimeric NR-Gal4 proteins. […] At the end of 24 hour incubation, total RNA was isolated using TriZol reagent (Invitrogen). The isolated RNA is then reverse-transcribed using oligo(dT) primer and Mo-MLV reverse transcriptase (Invitrogen) with DNAse I (Ambion) treatment for 30 min. The one-tenth of the produced cDNA was amplified by PCR using Taq DNA polymerase (Invitrogen) and two reporter sequence-specific primers. The PCR products were fluorescently labeled by primer extension with 6-arboxyfluorescein (6-FAM) 5'-labeled reporter sequence-specific primer (2 min at 95 C, 20 s at 68 C and 10 min at 72 C) and these products were digested with 5U of HpaI (New England Biolabs) for 2h at 37 C. The fragments were purified using Qiaquick PCR columns (Qiagen), analyzed on an ABI 3130xL genetic analyzer (Applied Biosystems) with peak positions identified by using a set of X-rhodamine (ROX)-labeled MapMarker1000 molecular weight standards (BioVentures). The raw capillary electrophoresis data was processed using Attagraph software (Attagene).
Regarding `COC(C)(C)CCCC(C)CC=O` (stereo not given), the compound was classed as inactive. Still for that read-out and setting: the entry for `CCCCC1CCC(O)CC1` (stereo not given) is “inactive”; for `Cc1ncc([N+](=O)[O-])n1CCO` it is “inactive”.

On to `CCCC1O[C@@H]2C[C@H]3[C@@H]4CCC5=CC(=O)C=C[C@]5(C)[C@H]4[C@@H](O)C[C@]3(C)[C@]2(C(=O)CO)O1` (stereo not given in full), for which the result was inactive.

Take `OCCCCC(O)CO` (stereo not given): the compound was called inactive. On the same count and under the same terms, the same measure for `COC(=O)C=C(C)CCC=C(C)C`: “inactive”. `CN(C)C(=S)SC(=S)N(C)C`: the concentration at half-maximal activity (AC50) is 46.2 µM (active). As to `Nc1ccc(NCCO)c([N+](=O)[O-])c1`, the result was inactive. On the same count and under the same terms, the entry for `CCCCSCCCC` is “inactive”; for `CCC(C)S` (stereo not given) it is “inactive”; for `COC(C)(C)CCO` it is “inactive”. On to `CCCCCCC(C)Nc1ccc(Nc2ccccc2)cc1` (stereo not given), for which the compound was classed as inactive.

Consider `CCCCCCCC/C=C\CCCCCCCC(=O)OCC`, for which the outcome was inactive. The same measure, in the same setting: the same measure for `Cc1ccc(S(N)(=O)=O)cc1`: “inactive”; for `CCO/C=C1\N=C(c2ccccc2)OC1=O`: “inactive”; for `OCCc1ccccc1`: “inactive”. Regarding `CCOC(=O)C(C#N)=C(c1ccccc1)c1ccccc1`, the half-maximal activity concentration (AC50) was 154 µM (active). For `CC(C)Nc1nc(N)nc(Cl)n1`, the result was inactive. On to `CC(=O)CC(=O)Nc1ccccc1`, for which the result was inactive. Still for that read-out and setting: the entry for `COc1ccc(CCC(C)=O)cc1` is “inactive”; for `CCCCOCC` it is “inactive”. On to `CCCC(C)=O`, for which the compound was called inactive. Still for that read-out and setting: the same measure for `CCCCCC(=O)CC`: “inactive”. The same measure, in the same setting: the same measure for `CN1CCOCC1`: “inactive”; for `CC1(C)O[C@@H]2C[C@H]3[C@@H]4CCC5=CC(=O)C=C[C@]5(C)[C@@]4(F)[C@@H](O)C[C@]3(C)[C@]2(C(=O)CO)O1`: “inactive”. Regarding `CCOC(=O)C1OC1c1ccccc1` (stereo not given), the concentration at half-maximal activity (AC50) is 21.6 µM (active). Take `COc1cc(CCC(C)=O)ccc1O`: the result was inactive. For the compound `CC(C)C[C@H](NC(=O)OCC1c2ccccc2-c2ccccc21)C(=O)O`, the AC50 is 14.7 µM (active). On the same count and under the same terms, the figure for `C=Cc1ccncc1` is 13.5 µM (active). Take `C=CCCCCCCCCCC`: the compound was called inactive. Consider `CCCCCCCCC=CCCCCCCCC1=NCCN1CCO`, for which the half-maximal activity concentration (AC50) is 0.261 µM (active). With `O=[N+]([O-])c1cccc(Cl)c1`, the compound was classed as inactive. On the same count and under the same terms, the entry for `C[C@H]1O[C@@H](O[C@H]2[C@@H](O)C[C@H](O[C@H]3[C@@H](O)C[C@H](O[C@H]4CC[C@@]5(C)[C@H](CC[C@@H]6[C@@H]5C[C@@H](O)[C@]5(C)[C@@H](C7=CC(=O)OC7)CC[C@]65O)C4)O[C@@H]3C)O[C@@H]2C)C[C@H](O)[C@@H]1O` is “inactive”. With `CCCCCCC(=O)c1ccccc1`, the compound was classed as inactive. Turning to `CCOC(=O)COC(=O)c1cc(Oc2ccc(C(F)(F)F)cc2Cl)ccc1[N+](=O)[O-]`, the AC50 was 12.4 µM (active). In the case of `CCCCCCCC(=O)OCC(O)CO` (stereo not given), the result was inactive. The same measure, in the same setting: the same measure for `Nc1ccc2c(O)cc(S(=O)(=O)O)cc2c1`: “inactive”; for `CCOc1ccc(N=Nc2ccc(C=Cc3ccc(N=Nc4ccc(OCC)cc4)cc3S(=O)(=O)O)c(S(=O)(=O)O)c2)cc1`: “inactive”; for `CCc1cc(C(C)(C)C)c(O)c(C(C)(C)C)c1`: “inactive”. On the same count and under the same terms, the same measure for `CCCCCCCCc1ccc(S(=O)(=O)O)cc1`: “inactive”.

In general, AC50 refers to the concentration giving half of the maximal activity seen.
